Data as given in PMC11006913.

target: HOXA4 (Homo sapiens, UniProt Q00056 201-287, W262F); experiment: PBM; 200 nM protein, PBS; settings: dsDNA, one strand shown
Sequence (Q00056 201-287 W262F): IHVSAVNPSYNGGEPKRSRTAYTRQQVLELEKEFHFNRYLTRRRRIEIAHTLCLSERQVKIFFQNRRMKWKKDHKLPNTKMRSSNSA

Row | Sequence | binding signal
1 | CACCCTGG | 9.87 upbm affinity estimate (log intensity, higher = more binding, comparable within an allelic series)
2 | CATGATTA | 10.8 upbm affinity estimate (log intensity, higher = more binding, comparable within an allelic series)
3 | ACCCTAGG | 9.92 upbm affinity estimate (log intensity, higher = more binding, comparable within an allelic series)
4 | CAATCACG | 10.5 upbm affinity estimate (log intensity, higher = more binding, comparable within an allelic series)
5 | CACGGTGC | 9.86 upbm affinity estimate (log intensity, higher = more binding, comparable within an allelic series)
6 | CCTCCAGC | 9.76 upbm affinity estimate (log intensity, higher = more binding, comparable within an allelic series)
7 | AGGGCGAG | 9.91 upbm affinity estimate (log intensity, higher = more binding, comparable within an allelic series)
8 | ACCTGCCG | 9.88 upbm affinity estimate (log intensity, higher = more binding, comparable within an allelic series)
9 | AGGGGGCA | 9.82 upbm affinity estimate (log intensity, higher = more binding, comparable within an allelic series)
10 | AGTCCTTC | 9.89 upbm affinity estimate (log intensity, higher = more binding, comparable within an allelic series)
11 | AGCTCCCC | 9.81 upbm affinity estimate (log intensity, higher = more binding, comparable within an allelic series)
12 | CTCCCACC | 9.88 upbm affinity estimate (log intensity, higher = more binding, comparable within an allelic series)
13 | ACGTTAAT | 11 upbm affinity estimate (log intensity, higher = more binding, comparable within an allelic series)
14 | CCACGCCC | 9.99 upbm affinity estimate (log intensity, higher = more binding, comparable within an allelic series)
15 | CCTCGTCC | 9.98 upbm affinity estimate (log intensity, higher = more binding, comparable within an allelic series)
16 | CCCCGACC | 9.99 upbm affinity estimate (log intensity, higher = more binding, comparable within an allelic series)
17 | AATCCCCC | 9.73 upbm affinity estimate (log intensity, higher = more binding, comparable within an allelic series)
18 | AGTCCCCG | 9.99 upbm affinity estimate (log intensity, higher = more binding, comparable within an allelic series)
19 | CAGACCTC | 9.9 upbm affinity estimate (log intensity, higher = more binding, comparable within an allelic series)
20 | CCCATGGC | 9.85 upbm affinity estimate (log intensity, higher = more binding, comparable within an allelic series)
21 | CAGGGGGA | 9.7 upbm affinity estimate (log intensity, higher = more binding, comparable within an allelic series)
22 | CCTCCGTC | 9.84 upbm affinity estimate (log intensity, higher = more binding, comparable within an allelic series)
23 | CCTTCCCG | 9.89 upbm affinity estimate (log intensity, higher = more binding, comparable within an allelic series)
24 | CCAGCGGG | 9.76 upbm affinity estimate (log intensity, higher = more binding, comparable within an allelic series)
25 | AGGAGTCC | 9.94 upbm affinity estimate (log intensity, higher = more binding, comparable within an allelic series)
26 | GGACTCCC | 9.79 upbm affinity estimate (log intensity, higher = more binding, comparable within an allelic series)
27 | GAAGGGGA | 10 upbm affinity estimate (log intensity, higher = more binding, comparable within an allelic series)
28 | CCTGGGCG | 9.8 upbm affinity estimate (log intensity, higher = more binding, comparable within an allelic series)
